These results are taken from PubChem BioAssay (EPA / NIEHS).

Assay [1] has as its target Estrogen-related receptor gamma (Homo sapiens) (UniProt P62508). As to the kind of experiment: ATG_ERRg_TRANS: Attagene TRANS-FACTORIAL HepG2 Assay for human Estrogen-Related Receptor gamma (ERRg) (AID 2282977; active means hit-call score of the fitted dose curve at least 0.9, where 1 is the maximum;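 further: hits increase reporter signal over DMSO so potencies reflect activators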). The conditions noted are these: HepG2 Attagene TRANS reporter, ERRg transactivation. In short, it runs like this:
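Transfect HepG2 with multiple GAL4-UAS reporter transcription units; dose chemicals 24 h; isolate RNA, reverse-transcribe with oligo(dT), PCR-amplify, label with 6-FAM, digest with HpaI; size fragments by capillary electrophoresis. DMSO serves as negative control.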

The target in assay [2] is Glucocorticoid receptor (Homo sapiens) (UniProt P04150). As to the kind of experiment: ATG_GR_TRANS: Attagene TRANS-FACTORIAL HepG2 Assay for human Glucocorticoid Receptor (GR) (AID 2282978; active means hit-call score of the fitted dose curve at least 0.9, where 1 is the maximum;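 further: activators score as hits since higher reporter transcript over DMSO is fitted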). The conditions noted are these: HepG2 Attagene TRANS GR reporter, mRNA transcription. In short, it runs like this:
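Measurement of GAL4-UAS-driven reporter mRNA in human HepG2 liver cells 24 h post-dosing, using RT-PCR with fluorescent labelling and capillary electrophoresis; the transfected constructs report exogenous NR-GAL4 chimera activity, fitted upward against DMSO.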

The target of assay [3] is Bile acid receptor (Homo sapiens) (UniProt Q96RI1). The assay can be described thus: ATG_FXR_TRANS: Attagene TRANS-FACTORIAL HepG2 Assay for Farnesoid X Receptor (FXR) (AID 2282979; active means hit-call score of the fitted dose curve at least 0.9, where 1 is the maximum;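 further: hits raise reporter mRNA above DMSO so AC50 marks FXR activation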). The conditions noted are these: HepG2 Attagene TRANS FXR-GAL4 reporter transcription. In short, it runs like this:
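Reporter transcripts from transfected HepG2 cells were measured 24 h after dosing, using RT-PCR with capillary electrophoresis of 6-FAM-labelled fragments. The read-out reflects activity of exogenous FXR-Gal4 chimera on GAL4-UAS units, with induction relative to DMSO.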

In assay [4] the target is Oxysterols receptor LXR-alpha (Homo sapiens) (UniProt Q13133). As to the kind of experiment: ATG_LXRa_TRANS: Attagene TRANS-FACTORIAL HepG2 Assay for human Liver X Receptor alpha (LXRa) (AID 2282980; active means hit-call score of the fitted dose curve at least 0.9, where 1 is the maximum). The conditions noted are these: HepG2 Attagene TRANS reporter, LXRa transactivation. In short, it runs like this: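 Chemical-induced reporter mRNA measured by RT-PCR with fluorescent labelling and capillary electrophoresis after 24 h dosing of transiently transfected HepG2 cells expressing exogenous NR-Gal4 chimeras; increases scored against DMSO baseline.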

The target of assay [5] is Hepatocyte nuclear factor 4-alpha (Homo sapiens) (UniProt P41235). The assay can be described thus: ATG_HNF4a_TRANS: Attagene TRANS-FACTORIAL HepG2 Assay for human Hepatocyte Nuclear Factor 4 alpha (HNF4a) (AID 2282982; active means hit-call score of the fitted dose curve at least 0.9, where 1 is the maximum). The conditions noted are these: HepG2 HNF4a transactivation reporter, mRNA readout. The procedure, abridged:
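Cells used were human HepG2, transiently carrying GAL4-UAS reporter units read out against exogenous NR-GAL4 chimeras. Reporter transcript levels after 24 h dosing were quantified by fluorescent RT-PCR and capillary electrophoresis.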

Assay [6] is described as follows: ATG_M_06_TRANS: Attagene TRANS-FACTORIAL HepG2 Assay for M06 Transcription Factor (Internal Marker) (AID 2282983; active means hit-call score of the fitted dose curve at least 0.9, where 1 is the maximum). As to conditions: HepG2 Attagene TRANS M06 internal marker reporter. The procedure, abridged:
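Cells: HepG2, transient multi-reporter transfection. Exposure: 24 h. Detection: RT-PCR, 6-FAM labelling, HpaI digestion (2 h, 37 °C), capillary electrophoresis. Baseline: DMSO.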

Assay [7] addresses Nuclear receptor subfamily 4 group A member 2 (Homo sapiens) (UniProt P43354). As to the kind of experiment: ATG_NURR1_TRANS: Attagene TRANS-FACTORIAL HepG2 Assay for human Nuclear Receptor Related Protein 1 (NURR1) (AID 2282985; active means hit-call score of the fitted dose curve at least 0.9, where 1 is the maximum). As to conditions: HepG2 Attagene TRANS reporter, mRNA readout. The procedure, abridged:
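After 24 h chemical dosing, total RNA from transiently transfected HepG2 cells was reverse-transcribed and reporter cDNA PCR-amplified, FAM-labelled and analysed by capillary electrophoresis. Activity fitted in positive direction, DMSO as negative control.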

The target in assay [8] is Transcriptional activator Myb (Homo sapiens) (UniProt P10242). The assay can be described thus: ATG_Myb_CIS: Attagene CIS-FACTORIAL HepG2 Assay for human Myeloblastosis (Myb) Proto-Oncogene Transcription Factor (AID 2282986). The conditions noted are these: HepG2 Attagene CIS-FACTORIAL Myb reporter transcription; actives raise or lower the signal. The procedure, abridged: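 Fluorescence signals from capillary electrophoresis of RT-PCR-amplified reporter cDNA give the read-out. Cells: HepG2 transfected with multiple cis-regulated reporter units. Exposure lasts 24 hours; DMSO defines baseline for gain or loss of signal.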
Transcriptional activator Myb (Homo sapiens), sequence (P10242 whole entry, looked up): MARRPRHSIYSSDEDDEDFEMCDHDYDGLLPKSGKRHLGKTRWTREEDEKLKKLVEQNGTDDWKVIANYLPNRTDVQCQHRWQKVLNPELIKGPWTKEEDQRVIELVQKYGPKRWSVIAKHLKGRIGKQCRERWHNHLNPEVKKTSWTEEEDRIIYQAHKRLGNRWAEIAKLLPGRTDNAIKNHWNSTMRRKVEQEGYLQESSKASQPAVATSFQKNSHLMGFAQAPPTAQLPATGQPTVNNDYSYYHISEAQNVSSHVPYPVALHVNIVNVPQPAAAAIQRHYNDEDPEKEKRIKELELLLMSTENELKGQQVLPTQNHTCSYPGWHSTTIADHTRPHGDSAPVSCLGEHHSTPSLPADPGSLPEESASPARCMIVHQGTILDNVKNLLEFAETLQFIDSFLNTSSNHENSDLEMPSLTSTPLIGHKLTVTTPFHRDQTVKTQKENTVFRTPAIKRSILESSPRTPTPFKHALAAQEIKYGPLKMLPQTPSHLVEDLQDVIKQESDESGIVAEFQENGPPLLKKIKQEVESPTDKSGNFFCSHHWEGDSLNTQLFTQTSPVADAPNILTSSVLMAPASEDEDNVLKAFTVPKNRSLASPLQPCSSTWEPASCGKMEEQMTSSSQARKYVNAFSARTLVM

For assay [9], the target named is Nuclear respiratory factor 1 (Homo sapiens) (UniProt Q16656). The assay can be described thus: ATG_NRF1_CIS: Attagene CIS-FACTORIAL HepG2 Assay for human Nuclear Respiratory Factor 1 (NRF1) Orphan Gene (AID 2282987). As to conditions: HepG2 NRF1 cis-element reporter, Attagene multiplex; actives raise or lower the signal. In short, it runs like this:
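Transcriptional reporter readout, one component of a 52-endpoint multiplexed HepG2 panel. Exposure 24 h; mRNA detected via RT-PCR and fluorescent capillary electrophoresis; fitting in both directions against DMSO.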

Assay [10] is described as follows: ATG_NFI_CIS: Attagene CIS-FACTORIAL HepG2 Assay for human Nuclear Factor I (NFI) (AID 2282989). As to conditions: HepG2 cis-regulatory reporter, NFI response element transcription; actives raise or lower the signal. The procedure, abridged:
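Endogenous TF activity in HepG2 cells transiently transfected with cis-element-driven multiplexed reporter units, read 24 h after dosing. Reporter mRNA quantified by RT-PCR, 6-FAM labelling, HpaI digestion and capillary electrophoresis; bidirectional fit versus DMSO.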

Assay [11] deals with Myc proto-oncogene protein (Homo sapiens) (UniProt P01106). The assay can be described thus: ATG_Myc_CIS: Attagene CIS-FACTORIAL HepG2 Assay for human Myelocytomatosis (Myc) Proto-Oncogene Transcription Factor (AID 2282990). As to conditions: HepG2, Attagene cis-reporter transcription factor activity; actives raise or lower the signal. The procedure, abridged:
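HepG2 cells transiently transfected with multiple cis-promoter-driven reporter transcription units, so endogenous TF activity is read. After 24 h compound exposure, reporter mRNA was quantified by RT-PCR, 6-FAM labelling, HpaI digestion and capillary electrophoresis; bidirectional fit versus DMSO.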

A short description of assay [12]: ATG_NF_kB_CIS: Attagene CIS-FACTORIAL HepG2 Assay for human Nuclear Factor Kappa B (NF-kB) (AID 2282991). The conditions noted are these: HepG2 Attagene cis-factorial NF-kB reporter mRNA; actives raise or lower the signal. In short, it runs like this:
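HepG2, transient multi-reporter transfection, cis promoter elements (endogenous TFs). 24 h exposure. Total RNA → RT → PCR → 6-FAM label → HpaI → CE. Gain/loss vs DMSO.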

A short description of assay [13]: ATG_NRF2_ARE_CIS: Attagene CIS-FACTORIAL HepG2 Assay for human Nuclear Factor Erythroid 2 Related Factor 2 (NFR2) response to Antioxidant Response Elements (ARE) (AID 2282992).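 On AC50: reporter mRNA level measured by RT-PCR and capillary electrophoresis fluorescence.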 The conditions noted are these: HepG2 Attagene ARE/NRF2 reporter, transcription factor activity; actives raise or lower the signal. The procedure, abridged: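 Transient MRTU transfection of HepG2; 24 h compound exposure; TriZol RNA, RT with oligo(dT), PCR, 6-FAM primer extension, HpaI cut, CE. Bidirectional fit vs DMSO.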

Assay [14] can be described thus: ATG_Oct_MLP_CIS: Attagene CIS-FACTORIAL HepG2 Assay for human Octamer-Binding Transcription Factor (Oct) (AID 2282993). The conditions noted are these: HepG2 Attagene cis-factorial Oct reporter, mRNA; actives raise or lower the signal. The procedure, abridged: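 HepG2 cells transiently transfected with cis-element-driven reporter transcription units (endogenous TF activity); 24 h compound exposure. Reporter mRNA quantified by RT-PCR, 6-FAM labelling, HpaI digestion and capillary electrophoresis; bidirectional fit versus DMSO baseline.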

In assay [15] the target is Cellular tumor antigen p53 (Homo sapiens) (UniProt P04637). The assay can be described thus: ATG_p53_CIS: Attagene CIS-FACTORIAL HepG2 Assay for human p53 Transcription Factor (AID 2282994). The conditions noted are these: HepG2 p53 cis-element reporter, Attagene mRNA; actives raise or lower the signal. The procedure, abridged:
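HepG2, transient MRTU transfection (cis promoter elements, endogenous TFs); 24 h dosing; RNA isolation, RT-PCR, 6-FAM primer extension, HpaI digest, CE fluorescence; bidirectional fit vs DMSO.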

Assay [16] is described as follows: BSK_3C_TissueFactor: BioMAP Diversity Plus: 3C Assay for Tissue Factor Biomarker Activity (AID 2282997). As to conditions: BioMAP 3C HUVEC, tissue factor biomarker readout; actives raise or lower the signal. In short, it runs like this:
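Dosing of human umbilical vein endothelial cells preceded a 24 h incubation. Tissue Factor was then read by ELISA, with increases and decreases both scored relative to DMSO controls.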

Assay [17] is described as follows: BSK_3C_uPAR: BioMAP Diversity Plus: 3C Assay for Urokinase-type plasminogen activator receptor (uPAR) Biomarker Activity (AID 2282998). The conditions noted are these: BioMAP 3C HUVEC, uPAR biomarker ELISA; actives raise or lower the signal. The procedure, abridged:
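Primary human umbilical vein endothelial cells, 3C system; surface uPAR measured by ELISA 24 h after dosing. Cytotoxicity via SRB total protein in parallel cultures; bidirectional fit against DMSO.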

A short description of assay [18]: BSK_3C_VCAM1: BioMAP Diversity Plus: 3C Assay for Vascular cell adhesion molecule 1 (VCAM1) Biomarker Activity (AID 2282999). The conditions noted are these: BioMAP 3C HUVEC, VCAM1 ELISA, cytokine-stimulated; actives raise or lower the signal. The procedure, abridged:
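Human umbilical vein endothelial cells were dosed with compound for 24 h, after which cell-surface VCAM-1 was quantified by ELISA. Bidirectional curve fitting used DMSO as negative control and activity baseline.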
(In general: ELISA stands for enzyme-linked immunosorbent assay.)

In assay [19] the target is Oxysterols receptor LXR-beta (Homo sapiens) (UniProt P55055). As to the kind of experiment: ATG_LXRb_TRANS: Attagene TRANS-FACTORIAL HepG2 Assay for human Liver X Receptor beta (LXRb) (AID 2282981; active means hit-call score of the fitted dose curve at least 0.9, where 1 is the maximum). The conditions noted are these: HepG2 Attagene TRANS GAL4-LXRb reporter, mRNA. The procedure, abridged: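 In this TRANS format, exogenous chimeric NR-Gal4 protein activity, not endogenous factors, drives reporter expression in transfected human HepG2 cells. Exposure lasted 24 h; reporter mRNA was read by fluorescent capillary electrophoresis.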
Oxysterols receptor LXR-beta (Homo sapiens), sequence (P55055 whole entry, looked up, the tested form may be a part): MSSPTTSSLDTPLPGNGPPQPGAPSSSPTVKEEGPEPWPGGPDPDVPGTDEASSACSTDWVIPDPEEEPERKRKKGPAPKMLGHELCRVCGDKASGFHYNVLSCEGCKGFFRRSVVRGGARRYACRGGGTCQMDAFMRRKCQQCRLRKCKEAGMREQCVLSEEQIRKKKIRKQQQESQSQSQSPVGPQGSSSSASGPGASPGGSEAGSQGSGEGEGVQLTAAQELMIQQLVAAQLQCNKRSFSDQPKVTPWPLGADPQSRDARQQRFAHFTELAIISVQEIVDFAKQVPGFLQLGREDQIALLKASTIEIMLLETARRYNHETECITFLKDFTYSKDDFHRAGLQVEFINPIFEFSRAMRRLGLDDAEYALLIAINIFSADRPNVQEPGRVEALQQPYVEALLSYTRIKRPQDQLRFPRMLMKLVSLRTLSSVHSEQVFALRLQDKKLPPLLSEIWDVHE

Inconclusive results are not listed. Active and inactive are the calls of the source. How the source made its calls, unless noted: active means hit-call score of the fitted dose curve at least 0.9, where 1 is the maximum; inactive means score below 0.9.

Cellular tumor antigen p53 (Homo sapiens), sequence (P04637 whole entry, looked up): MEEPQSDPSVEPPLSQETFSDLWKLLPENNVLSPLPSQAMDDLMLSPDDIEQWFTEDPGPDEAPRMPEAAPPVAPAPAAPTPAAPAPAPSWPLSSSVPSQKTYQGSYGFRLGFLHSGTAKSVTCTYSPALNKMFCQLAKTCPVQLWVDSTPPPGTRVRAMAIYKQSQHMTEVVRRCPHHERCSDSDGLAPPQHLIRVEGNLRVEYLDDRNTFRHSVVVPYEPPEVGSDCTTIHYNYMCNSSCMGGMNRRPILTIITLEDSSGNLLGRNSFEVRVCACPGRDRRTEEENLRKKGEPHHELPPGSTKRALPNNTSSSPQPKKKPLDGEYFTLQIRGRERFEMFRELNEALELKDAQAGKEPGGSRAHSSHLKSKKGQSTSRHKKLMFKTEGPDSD
Nuclear receptor subfamily 4 group A member 2 (Homo sapiens), sequence (P43354 whole entry, looked up): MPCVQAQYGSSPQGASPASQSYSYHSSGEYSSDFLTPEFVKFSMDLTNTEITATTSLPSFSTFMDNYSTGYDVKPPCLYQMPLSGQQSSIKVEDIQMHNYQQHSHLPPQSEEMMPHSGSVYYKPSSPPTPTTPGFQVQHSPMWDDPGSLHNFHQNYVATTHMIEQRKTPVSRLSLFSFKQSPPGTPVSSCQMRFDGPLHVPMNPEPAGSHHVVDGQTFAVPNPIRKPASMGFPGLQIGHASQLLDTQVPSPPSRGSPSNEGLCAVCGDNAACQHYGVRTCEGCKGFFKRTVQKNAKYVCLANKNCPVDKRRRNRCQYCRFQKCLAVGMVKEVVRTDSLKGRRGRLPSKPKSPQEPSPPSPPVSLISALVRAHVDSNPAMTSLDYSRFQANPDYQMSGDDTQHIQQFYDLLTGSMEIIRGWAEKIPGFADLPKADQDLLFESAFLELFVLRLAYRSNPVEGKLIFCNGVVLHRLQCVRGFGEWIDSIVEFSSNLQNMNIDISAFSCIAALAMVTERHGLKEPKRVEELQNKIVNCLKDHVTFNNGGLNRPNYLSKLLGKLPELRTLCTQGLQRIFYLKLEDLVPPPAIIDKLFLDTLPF
Hepatocyte nuclear factor 4-alpha (Homo sapiens), sequence (P41235 whole entry, looked up, the tested form may be a part): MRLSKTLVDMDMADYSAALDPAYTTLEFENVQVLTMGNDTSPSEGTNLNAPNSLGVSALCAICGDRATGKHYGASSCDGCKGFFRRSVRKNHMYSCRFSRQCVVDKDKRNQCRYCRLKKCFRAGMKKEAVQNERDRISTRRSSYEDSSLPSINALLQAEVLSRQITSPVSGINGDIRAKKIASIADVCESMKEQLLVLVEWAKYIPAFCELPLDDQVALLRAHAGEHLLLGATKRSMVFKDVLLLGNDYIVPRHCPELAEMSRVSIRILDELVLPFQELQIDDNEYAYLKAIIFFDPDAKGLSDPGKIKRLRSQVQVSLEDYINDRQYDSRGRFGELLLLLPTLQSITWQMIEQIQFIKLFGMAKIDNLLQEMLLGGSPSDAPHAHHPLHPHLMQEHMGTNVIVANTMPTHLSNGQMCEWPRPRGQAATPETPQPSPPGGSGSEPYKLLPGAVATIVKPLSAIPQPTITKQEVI
Nuclear respiratory factor 1 (Homo sapiens), sequence (Q16656 whole entry, looked up): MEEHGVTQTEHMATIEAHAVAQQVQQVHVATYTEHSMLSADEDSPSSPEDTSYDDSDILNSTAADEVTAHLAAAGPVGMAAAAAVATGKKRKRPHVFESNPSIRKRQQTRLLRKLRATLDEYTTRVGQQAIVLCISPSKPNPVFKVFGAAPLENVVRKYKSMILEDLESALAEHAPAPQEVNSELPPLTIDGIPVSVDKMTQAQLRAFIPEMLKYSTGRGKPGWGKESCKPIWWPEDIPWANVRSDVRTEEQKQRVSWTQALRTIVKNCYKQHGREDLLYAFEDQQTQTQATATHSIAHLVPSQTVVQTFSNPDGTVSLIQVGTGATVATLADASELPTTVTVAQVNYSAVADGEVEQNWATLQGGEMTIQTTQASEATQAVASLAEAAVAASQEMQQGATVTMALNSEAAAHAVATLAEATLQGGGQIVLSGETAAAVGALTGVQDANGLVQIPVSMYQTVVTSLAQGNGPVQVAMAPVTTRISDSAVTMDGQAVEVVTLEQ
Estrogen-related receptor gamma (Homo sapiens), sequence (P62508 whole entry, looked up, the tested form may be a part): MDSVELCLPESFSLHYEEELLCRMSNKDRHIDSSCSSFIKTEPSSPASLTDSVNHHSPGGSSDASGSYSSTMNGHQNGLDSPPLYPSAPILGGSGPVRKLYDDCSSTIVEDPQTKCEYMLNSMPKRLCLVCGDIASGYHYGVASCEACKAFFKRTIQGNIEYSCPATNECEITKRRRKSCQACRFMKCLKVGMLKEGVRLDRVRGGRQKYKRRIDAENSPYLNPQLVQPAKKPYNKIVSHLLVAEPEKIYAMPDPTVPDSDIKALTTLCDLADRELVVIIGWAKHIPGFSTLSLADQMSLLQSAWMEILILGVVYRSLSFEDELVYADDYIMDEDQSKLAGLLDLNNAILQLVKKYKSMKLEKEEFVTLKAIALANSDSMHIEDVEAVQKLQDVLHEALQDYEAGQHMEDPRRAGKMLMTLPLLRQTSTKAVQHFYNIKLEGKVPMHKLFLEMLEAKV
Myc proto-oncogene protein (Homo sapiens), sequence (P01106 whole entry, looked up): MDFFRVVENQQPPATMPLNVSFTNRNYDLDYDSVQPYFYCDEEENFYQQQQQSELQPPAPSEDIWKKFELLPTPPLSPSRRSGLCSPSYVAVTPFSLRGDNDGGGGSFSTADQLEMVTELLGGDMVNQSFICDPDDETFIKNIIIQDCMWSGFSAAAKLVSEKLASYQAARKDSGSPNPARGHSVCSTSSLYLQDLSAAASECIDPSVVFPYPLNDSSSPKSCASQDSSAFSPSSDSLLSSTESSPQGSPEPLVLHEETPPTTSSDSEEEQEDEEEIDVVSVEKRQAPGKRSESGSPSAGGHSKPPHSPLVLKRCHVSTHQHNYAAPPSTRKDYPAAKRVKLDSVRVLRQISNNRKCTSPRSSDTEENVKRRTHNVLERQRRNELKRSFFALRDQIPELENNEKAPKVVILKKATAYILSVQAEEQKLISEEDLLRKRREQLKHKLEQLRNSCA
Glucocorticoid receptor (Homo sapiens), sequence (P04150 whole entry, looked up, the tested form may be a part): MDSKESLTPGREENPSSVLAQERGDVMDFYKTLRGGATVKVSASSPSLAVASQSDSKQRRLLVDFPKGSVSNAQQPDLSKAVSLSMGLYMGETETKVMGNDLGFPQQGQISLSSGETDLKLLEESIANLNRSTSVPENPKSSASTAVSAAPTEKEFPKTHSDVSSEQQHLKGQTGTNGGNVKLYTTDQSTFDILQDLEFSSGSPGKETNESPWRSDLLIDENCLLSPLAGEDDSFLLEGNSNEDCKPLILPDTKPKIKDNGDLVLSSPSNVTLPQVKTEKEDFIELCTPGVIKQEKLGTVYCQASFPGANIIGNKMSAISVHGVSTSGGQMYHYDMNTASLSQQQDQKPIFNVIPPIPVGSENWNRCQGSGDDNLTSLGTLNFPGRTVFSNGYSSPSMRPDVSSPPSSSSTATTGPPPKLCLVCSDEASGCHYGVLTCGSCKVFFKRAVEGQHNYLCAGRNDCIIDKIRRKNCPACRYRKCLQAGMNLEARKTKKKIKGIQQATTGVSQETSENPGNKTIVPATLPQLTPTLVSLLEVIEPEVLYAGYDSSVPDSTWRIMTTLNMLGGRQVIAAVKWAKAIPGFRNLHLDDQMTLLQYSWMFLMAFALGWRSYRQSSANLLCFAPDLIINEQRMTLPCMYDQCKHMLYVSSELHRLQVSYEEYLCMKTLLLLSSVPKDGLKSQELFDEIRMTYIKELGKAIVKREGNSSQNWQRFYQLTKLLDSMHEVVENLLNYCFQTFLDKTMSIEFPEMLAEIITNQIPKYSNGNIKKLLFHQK

Turning to `O=C(Cl)c1c(Cl)c(Cl)c(C(=O)Cl)c(Cl)c1Cl`, the call in [1], in [2], in assay [3], in [4], in assay [5] and in [6] was inactive. The molecule was called inactive in [7], in assay [8], in assay [9], in assay [10], in assay [11] and in assay [12]. Also, the molecule was classed as inactive in [13], in assay [14], in assay [15], in assay [16], in assay [17] and in assay [18].
Consider `CCCC(C)C(=O)OCC` (stereo not drawn), for which the molecule was classed as inactive in assay [1], in [2], in [6], in [8], in assay [10] and in assay [11]. Further, the molecule was called inactive in assay [12], in assay [13], in assay [14], in [15], in [16] and in assay [17]. Moreover, in [18], the result was inactive.
Regarding `CCOC(=O)/C=C\C(=O)OCC`, the result in assay [1], in [2], in assay [19], in [5], in assay [7] and in [8] was inactive. For the same molecule, the molecule was called inactive in assay [9], in assay [10], in [11], in assay [12], in assay [14] and in [15]. Moreover, the result in assay [16], in assay [17] and in assay [18] was inactive. Further, the AC50 (as a rule, the concentration giving half of the maximal activity seen) in assay [13] was 11.4 µM (active).
For `CC(CCC(=O)O)(c1ccc(O)cc1)c1ccc(O)cc1`, the outcome in [1], in [2], in assay [19], in [5], in assay [6] and in assay [7] was inactive. Moreover, the call in [8], in assay [9], in assay [10], in assay [11], in [12] and in [13] was inactive. Further, the result in assay [14], in assay [15], in [16] and in assay [17] was inactive.
